Results as given in PubChem BioAssay AID1568 (National Center for Advancing Translational Sciences (NCATS), 2009).
Results filed as inconclusive are left out. Where a call stands in place of a potency, no number is given. The source made the active and inactive calls. Calls come from the whole dose curve; as a rule, active = well fitted curve in the direction sought with a large enough effect; inconclusive = small, poorly fitted or top-dose-only effect, or effect the other way, or another doubt; inactive = no such curve, though single readings can be large or run the other way.

assay: Cell Viability Secondary Assay to Characterize qHTS Inhibitors of the Interaction of Thyroid Hormone Receptor and Steroid Receptor Coregulator 2; conditions: cell viability counter-screen, qHTS titration; series mostly up to 29.9 µM
Source text: NIH Molecular Libraries Probe Production Network [MLPCN]
NIH Chemical Genomics Center [NCGC]
Assay Provider: R. Kip Guy, St. Jude Children's Research Hospital
Thyroid receptor (TR) regulates many homeostatic processes including basal metabolism, cardiovascular function, body weight, and lipid trafficking. TR modulators are potential therapeutics for obesity and hyperlipidemias but current thyroid analogs have undesirable side effects, particularly cardiac stimulation. This secondary assay characterized selected actives identified in the qHTS for Inhibitors of the Interaction of Thyroid Hormone Receptor and Steroid Receptor Coregulator 2. The human follicular thyroid carcinoma cell line WRO (kindly provided by Dr. M. D. Ringel) stably expresses TRbeta and a luciferase reporter gene fused to TR response element. The effect of compounds on the viability of these cells was assessed by measuring ATP levels. Compounds that reduce cell viability are likely cytotoxic.
NCGC Assay Protocol Summary:
Cells were maintained in RPMI 1640 culture medium supplemented with 10% heat-inactivated FBS, 0.33 mg/ml hygromycin, 0.33 mg/ml geneticin, 50 units/ml penicillin, 50 ug/ml streptomycin. Cells were harvested and resuspended at 330,000 cells/ml in assay medium (50% DMEM 50% F-12 medium without Phenol-Red (Cellgro #16-405-CV), L-glutamine, 10% heat inactivated and charcoal treated FBS, 100 uM non-essential amino acid, 50 units/ml penicillin, 50 ug/ml streptomycin). Cells were dispensed at 10,000 cells/30 ul/well into 384 well plates (Corning 3917) and incubated 12 h at 37 C and 5% CO2. Compounds and T3 (100nM final concentration) were added using a pin tool and plates were incubated 16 h incubation at 37 C and 5% CO2. Following incubation, plates were equilibrated at ambient temperature for 30 min, 20 ul of CellTiter-Glo (Promega) was added and luminescence was detected by an EnVision (PerkinElmer).

SMILES | Potency
CCOc1cc(N2CCOCC2)c(OCC)cc1NC(C)C(=O)N1CCN(CC)CC1 (centres undefined) | inactive
Nc1cccnc1Sc1cc(Cl)c(Cl)cc1Cl | inactive
COc1ccc(C(=O)Oc2ccc(C(c3c(C)[nH][nH]c3=O)c3c(C)[nH][nH]c3=O)cc2OC)cc1 | inactive
CN1CCc2ccc3c4c2[C@]1(C)Cc1cccc(c1-4)OCO3 | 8.91 µM (active)
CN(C(=S)Nc1cccnc1)c1ccc(O)cc1 | inactive
C=CCNC(=O)/C(C#N)=C\c1cc(Cl)c(OCC)c(OC)c1 | inactive
CCOc1ccc(NC(=O)C(c2ccccn2)N(C(=O)CCl)c2ccc(F)cc2)cc1 (centres undefined) | inactive
CC1=NN(c2ccc(F)cc2)C(=O)C1C(c1cccc(O)c1)c1c(C)[nH]n(-c2ccc(F)cc2)c1=O (centres undefined) | inactive
CCC(NC(=O)Nc1ccc(O)cc1)(C(F)(F)F)C(F)(F)F | inactive
Oc1ccc2ccccc2c1/C=N/c1nccs1 | inactive
CS(=O)(=O)c1ccc(C(=O)OCC(=O)NC(=O)C2CCCCC2)cc1[N+](=O)[O-] | inactive
COn1c2c(c3c4nonc4ccc31)CCCC2 | inactive
O=C(O)C1C2C=CC(O2)C1C(=O)Nc1ccc(S(=O)(=O)N2CCc3ccccc32)cc1 (centres undefined) | inactive
CCCCCCN=CC1=C(O)CC(C)(C)CC1=O | inactive
CC1=NN(Cc2ccccc2)C(=O)C1 | inactive
N#Cc1c(NC(=O)c2ccccc2Cl)n(Cc2ccccc2)c2nc3ccccc3nc12 | inactive
Cc1ccc(OC(=S)Nc2ccc(O)cc2)cc1 | inactive
COc1ccc(C(=O)/C=C/Nc2ccc(S(=O)(=O)Nc3ncccn3)cc2)cc1 | inactive
COc1ccc2c(c1)-c1nc(/N=C/c3c(O)ccc4ccccc34)sc1CC2 | inactive
Cn1c(CCN2CCCCC2)nc2cc(NS(=O)(=O)c3ccc(Cl)cc3)ccc21 | inactive

SMILES | Potency
Cc1cc(C)cc(OCC(=O)NCCc2nc3ccccc3[nH]2)c1 | inactive
Cc1cccc(Cn2c(C(=O)OC(C)C)cc3c2ccn3C)c1 | inactive
CCCCOc1ccc(C(=O)CCN2CCOCC2)cc1 | inactive
COc1cc(C(c2c(C)[nH][nH]c2=O)c2c(C)[nH][nH]c2=O)ccc1OC(=O)c1cccc(C)c1 | inactive
C/C(=C\C(=O)c1ccccc1)Nc1ccc(O)cc1 | inactive
CCCc1nc2c(=O)n(C)c(=O)nc-2n(C)n1 | 0.794 µM (active)
O=C(NNc1cc(N2CCOCC2)nc(N2CCOCC2)n1)c1ccc([N+](=O)[O-])cc1 | inactive
CN(C)c1cc(Cl)c2nonc2c1N | inactive
CC1(C)C(N(O)C(=O)Nc2ccc(Cl)cc2)N(c2ccc(Cl)cc2)C(=O)N1CC(=O)NN (centres undefined) | inactive
CC1(C)CC(=O)C(N=Nc2cccc(S(=O)(=O)N3CCOCC3)c2)=C(O)C1 | inactive
Cc1c(C#N)c(O)n(CCO)c(=O)c1N=Nc1ccc2c(c1)COC2=O | inactive
Cc1cc(N=Cc2c(O)ccc3ccccc23)no1 | inactive
CCOC(=O)C(NC(=O)Nc1ccc(O)cc1)(c1ccccc1)C(F)(F)F (centres undefined) | inactive
CCc1ccc2c(c1)c1nc(C)sc1n2CC | inactive
Cc1cc2ccccc2n1CCNC(=O)C(C)Oc1ccccc1 (centres undefined) | inactive
Nc1c(C(=O)NCc2ccco2)c2nc3ccccc3nc2n1CCc1ccccc1 | inactive
Cc1ccc(-c2nc(S(=O)(=O)c3ccc(F)cc3)c(SCC(=O)NCC3CCCO3)o2)cc1 (centres undefined) | inactive
Cn1c(-c2ccc(=O)[nH]c2)nc2ccccc21 | inactive
COc1cc(C(c2c(C)[nH][nH]c2=O)c2c(C)[nH][nH]c2=O)ccc1OC(=O)c1ccccc1OC | inactive
